Assay [1] is described as follows: qHTS assay for identifying genotoxic compounds that show differential cytotoxicity against isogenic chicken DT40 cell lines with known DNA damage response pathways - Rev3 mutant cell line (AID 743014). Note: nearly all actives have a fitted effect of over 55% in size. Note: potency is the fitted concentration of half-maximal effect.
A short description of assay [2]: qHTS assay to identify small molecule antagonists of the androgen receptor (AR) signaling pathway - cell viability counter screen (AID 743033; note: nearly all actives have a fitted effect of over 45% in size).
A short description of assay [3]: qHTS assay to identify small molecule antagonists of the androgen receptor (AR) signaling pathway using the MDA cell line - cell viability counter screen (AID 743041; note: nearly all actives have a fitted effect of over 45% in size). The method, boiled down: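 In this qHTS counter assay, fluorescence intensity after CellTiter-Fluor addition indicated viability of MDA-kb2 AR-luc cells given compounds and R1881 for 16 h at 37C.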

Assay [4] can be described thus: qHTS assay to identify small molecule antagonists of the thyroid receptor (TR) signaling pathway - cell viability counter screen (AID 743064). Note: nearly all actives have a fitted effect of over 50% in size. Note: potency is the fitted concentration of half-maximal effect. In short, it runs like this:
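GH3.TRE-Luc cells, 4 h pre-plating; cpd + T3 1 nM final; 37 °C 23.5 h; CellTiter-Fluor 30 min; fluorescence read.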

Assay [5] in a line: qHTS assay to identify small molecule antagonists of the estrogen receptor alpha (ER-alpha) signaling pathway - cell viability counter screen (AID 743074; calls by dose curve;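 note: HEK293 cells carrying ER-alpha-UAS-bla reporter stimulated with 17beta-estradiol; nearly all actives have a fitted effect of over 45% in size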). A general note: In qHTS, concentration-response curves come from the screen itself.
Assay [6] deals with Estrogen receptor (Homo sapiens) (UniProt P03372). The experiment in a line: qHTS assay to identify small molecule agonists of the estrogen receptor alpha (ER-alpha) signaling pathway (AID 743075; calls by dose curve;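 note: HEK293 GripTite cells with ER-alpha and UAS-driven beta-lactamase reporter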; note: potency is the fitted concentration of half-maximal effect).
For assay [7] the target is unchanged. The experiment in a line: qHTS assay to identify small molecule agonists of the estrogen receptor alpha (ER-alpha) signaling pathway using the BG1 cell line (AID 743079). Note: nearly all actives have a fitted effect of over 20% in size. Note: potency is the fitted concentration of half-maximal effect.
A short description of assay [8]: qHTS assay to identify small molecule antagonists of the estrogen receptor alpha (ER-alpha) signaling pathway using the BG1 cell line (AID 743080; calls by dose curve;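 note: BG1 cells stimulated with 17beta-estradiol alongside compound; nearly all actives have a fitted effect of over 25% in size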; note: potency is the fitted concentration of half-maximal effect). The method, boiled down:
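Readout is ONE-Glo luminescence, taken 30 min at room temperature after reagent addition, preceded by a CellTiter-Fluor viability read; BG1-Luc-4E2 cells had received compound and 17beta-estradiol for 21.5 h at 37 C.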

Assay [9] is described as follows: qHTS assay to identify small molecule antagonists of the estrogen receptor alpha (ER-alpha) signaling pathway using the BG1 cell line - cell viability counter screen (AID 743081).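 Note: compound given together with 17beta-estradiol as the ER stimulus; series mostly up to about 70 µM; nearly all actives have a fitted effect of over 45% in size.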
In another assay the target is Aromatase (Homo sapiens) (UniProt P11511). The experiment in a line: qHTS assay to identify aromatase inhibitors (AID 743083). Note: nearly all actives have a fitted effect of over 55% in size. Note: potency is the fitted concentration of half-maximal effect.
A short description of assay [10]: qHTS assay to identify small molecule antagonists of the glucocorticoid receptor (GR) signaling pathway - cell viability counter screen (AID 720693). Note: nearly all actives have a fitted effect of over 55% in size.
The nature of assay [11]: qHTS assay for identifying genotoxic compounds that show differential cytotoxicity against isogenic chicken DT40 cell lines with known DNA damage response pathways - Rad54/Ku70 mutant cell line (AID 743015). Note: nearly all actives have a fitted effect of over 60% in size. Note: potency is the fitted concentration of half-maximal effect.
Assay [12] has as its system thyroid hormone receptor (rat, GH3 cells). The experiment in a line: qHTS assay to identify small molecule agonists of the thyroid receptor (TR) signaling pathway (AID 743066; calls by dose curve).
In assay [13] the target is Estrogen receptor (Homo sapiens) (UniProt P03372). In words: qHTS assay to identify small molecule antagonists of the estrogen receptor alpha (ER-alpha) signaling pathway (AID 743069; active = well fitted curve in the direction sought with a large enough effect in the signal ratio in the repeat runs, not every such curve was filed as active; inconclusive = weak or mixed curves, or effect the other way; inactive = no such curve, though single readings can be large or run the other way; the % refers to the signal ratio; note: potency is the fitted concentration of half-maximal effect). In short, it runs like this:
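A 17beta-estradiol challenge was applied right after compound transfer to ER-alpha-UAS-bla HEK293 cells previously kept in charcoal-stripped serum. Plates stood 18 hr at 37C and 5% CO2; fluorescence was read following 2 hr FRET substrate loading at room temperature.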

Assay [14] addresses Androgen receptor (Homo sapiens) (UniProt P10275). The experiment in a line: qHTS assay to identify small molecule agonists of the androgen receptor (AR) signaling pathway using the MDA cell line (AID 743040; note: nearly all actives have a fitted effect of over 20% in size). The method, boiled down:
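Cell-based luciferase reporter: MDA-kb2, MMTV promoter (AR + GR response elements). 16 h compound exposure at 37C; ONE-Glo, 30 min RT, luminescence.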

Assay [15] has the same target. The experiment in a line: qHTS assay to identify small molecule antagonists of the androgen receptor (AR) signaling pathway using the MDA cell line (AID 743042; note: nearly all actives have a fitted effect of over 55% in size). The method, boiled down: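 MDA-kb2 cells (human breast carcinoma, stably carrying an MMTV-luciferase reporter responsive to AR and GR) were plated at 3,000 cells/well and preincubated 5 hr at 37C, then given compound plus R1881 agonist for 16 h. ONE-Glo luminescence was read.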

Assay [16] is described as follows: qHTS assay to identify small molecule antagonists of the thyroid receptor (TR) signaling pathway (AID 743065). Note: nearly all actives have a fitted effect of over 55% in size. Note: potency is the fitted concentration of half-maximal effect. The method, boiled down: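 GH3.TRE-Luc rat pituitary cells carrying two TR response elements driving luciferase were plated for 4 h, given compound plus 1 nM T3 (final), and incubated 23.5 h at 37 C. ONE-Glo luminescence measured reporter inhibition; CellTiter-Fluor fluorescence tracked cytotoxicity.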

In assay [17] the target is Androgen receptor (Homo sapiens) (UniProt P10275). In words: qHTS assay to identify small molecule antagonists of the androgen receptor (AR) signaling pathway (AID 743035; active = well fitted inhibition curve with a large enough effect in the signal ratio in the repeat runs, not every such curve was filed as active; inconclusive = weak or mixed curves, or effect the other way; inactive = no such curve, though single readings can be large or run the other way; the % refers to the signal ratio; note: potency is the fitted concentration of half-maximal effect). In short, it runs like this:
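AR-bla HEK293 reporter cells; 4 h settle at 37C/5% CO2; compound + R1881 agonist, 16 h at 37C; LiveBLAzer B/G FRET substrate 2 h RT; fluorescence intensity read. qHTS format.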

For assay [18] the target is unchanged. The experiment in a line: qHTS assay to identify small molecule agonists of the androgen receptor (AR) signaling pathway (AID 743036; active = well fitted activation curve with a large enough effect in the signal ratio in the repeat runs, with a control signal flat, not every such curve was filed as active; inconclusive = weak or mixed curves, or effect the other way; inactive = no such curve, though single readings can be large or run the other way; the % refers to the signal ratio). The method, boiled down: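 AR-bla HEK293 cells, 2,000/well; 4 h preincubation 37C/5% CO2; compound (DMSO) 16 h at 37C; LiveBLAzer B/G FRET substrate 2 h RT; fluorescence intensity read-out.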
The nature of assay [19]: qHTS assay for identifying genotoxic compounds that show differential cytotoxicity against isogenic chicken DT40 cell lines with known DNA damage response pathways - wild type cell line (AID 743012). Note: nearly all actives have a fitted effect of over 60% in size. Note: potency is the fitted concentration of half-maximal effect. In short, it runs like this: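 CellTiter-Glo luminescence readout of viability in wild type DT40 cells after 40 h compound exposure at 37 C/5% CO2; 300 cells/well; reagent incubated 30 min at room temperature before reading.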

Calls of active or inactive are those of the source. Unless noted, calls come from the whole dose curve; as a rule, active = well fitted curve in the direction sought with a large enough effect in the repeat runs; inconclusive = weak or mixed curves; inactive = no such curve, though single readings can be large; an effect the other way counts as inactive or inconclusive.

Chain of Aromatase (Homo sapiens) (P11511 whole entry, looked up): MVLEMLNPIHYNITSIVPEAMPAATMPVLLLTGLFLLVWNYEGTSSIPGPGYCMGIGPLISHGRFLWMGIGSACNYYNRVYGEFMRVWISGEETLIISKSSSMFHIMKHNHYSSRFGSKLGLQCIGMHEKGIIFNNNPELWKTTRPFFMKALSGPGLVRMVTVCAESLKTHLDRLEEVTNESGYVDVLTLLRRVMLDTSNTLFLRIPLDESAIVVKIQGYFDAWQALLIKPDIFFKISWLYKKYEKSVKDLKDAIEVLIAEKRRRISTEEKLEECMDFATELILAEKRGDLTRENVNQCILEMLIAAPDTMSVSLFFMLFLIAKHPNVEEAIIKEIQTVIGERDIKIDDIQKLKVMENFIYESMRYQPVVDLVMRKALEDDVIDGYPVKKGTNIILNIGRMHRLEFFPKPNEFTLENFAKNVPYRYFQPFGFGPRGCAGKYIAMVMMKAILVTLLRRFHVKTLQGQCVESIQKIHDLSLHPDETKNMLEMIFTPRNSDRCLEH
Chain of Androgen receptor (Homo sapiens) (P10275 whole entry, looked up): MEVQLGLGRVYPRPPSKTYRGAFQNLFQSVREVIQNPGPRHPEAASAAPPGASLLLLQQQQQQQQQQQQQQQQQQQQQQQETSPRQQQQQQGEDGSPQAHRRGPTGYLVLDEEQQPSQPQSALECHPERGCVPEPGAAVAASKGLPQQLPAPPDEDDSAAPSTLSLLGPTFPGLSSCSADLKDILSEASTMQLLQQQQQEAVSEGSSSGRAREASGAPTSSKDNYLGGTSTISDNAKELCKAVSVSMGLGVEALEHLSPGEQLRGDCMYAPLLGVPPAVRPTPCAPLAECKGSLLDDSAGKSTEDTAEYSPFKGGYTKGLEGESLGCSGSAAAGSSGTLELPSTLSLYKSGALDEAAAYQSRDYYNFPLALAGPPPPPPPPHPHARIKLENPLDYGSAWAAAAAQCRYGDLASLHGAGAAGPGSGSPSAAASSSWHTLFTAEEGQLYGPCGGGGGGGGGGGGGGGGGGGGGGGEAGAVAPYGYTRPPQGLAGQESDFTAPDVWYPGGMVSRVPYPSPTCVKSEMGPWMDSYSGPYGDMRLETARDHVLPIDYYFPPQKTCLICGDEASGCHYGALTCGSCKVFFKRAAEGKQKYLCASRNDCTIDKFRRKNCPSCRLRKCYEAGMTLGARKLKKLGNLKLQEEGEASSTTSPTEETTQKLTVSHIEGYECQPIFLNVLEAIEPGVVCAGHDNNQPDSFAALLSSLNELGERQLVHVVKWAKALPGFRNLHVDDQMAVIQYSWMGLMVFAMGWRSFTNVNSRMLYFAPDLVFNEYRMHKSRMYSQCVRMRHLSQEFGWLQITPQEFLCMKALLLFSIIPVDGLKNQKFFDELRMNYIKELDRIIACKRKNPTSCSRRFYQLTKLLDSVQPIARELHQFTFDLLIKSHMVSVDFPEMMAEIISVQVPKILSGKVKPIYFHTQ
Chain of Estrogen receptor (Homo sapiens) (P03372 whole entry, looked up): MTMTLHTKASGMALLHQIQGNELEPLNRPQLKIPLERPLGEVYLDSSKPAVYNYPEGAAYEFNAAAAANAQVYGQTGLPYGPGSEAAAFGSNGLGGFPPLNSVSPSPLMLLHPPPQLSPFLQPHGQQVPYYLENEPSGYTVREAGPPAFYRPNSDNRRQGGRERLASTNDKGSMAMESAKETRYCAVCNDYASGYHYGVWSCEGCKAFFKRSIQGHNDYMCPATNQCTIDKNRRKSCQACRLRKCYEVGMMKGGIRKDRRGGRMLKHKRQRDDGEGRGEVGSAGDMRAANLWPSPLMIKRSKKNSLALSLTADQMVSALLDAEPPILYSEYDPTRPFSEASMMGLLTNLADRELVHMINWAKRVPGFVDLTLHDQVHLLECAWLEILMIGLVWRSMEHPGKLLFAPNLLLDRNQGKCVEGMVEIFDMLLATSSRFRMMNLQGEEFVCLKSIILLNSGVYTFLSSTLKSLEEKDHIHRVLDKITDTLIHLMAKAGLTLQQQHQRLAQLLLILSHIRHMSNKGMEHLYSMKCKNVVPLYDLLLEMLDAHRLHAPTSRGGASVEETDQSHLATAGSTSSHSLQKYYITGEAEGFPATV

For `C#CCOC(=O)[C@@H](C)Oc1ccc(Oc2ncc(Cl)cc2F)cc1`, the Potency entry in assay [1], in assay [2], in assay [3], in assay [4], in assay [6] and in [7] was “inactive” in each case. Moreover, the Potency entry (in assay [8]; in assay [9]; with Aromatase (Homo sapiens)) was “inactive” throughout. Besides, the compound was classed as inactive in assay [5].
In the case of `CCCCCOC(=O)c1ccc(O)cc1`, the Potency result in assay [10], in assay [2], in assay [3], in assay [4], in [12] and in assay [9] was “inactive” throughout. Also, the Potency in [11] was 61.9 µM (active); in [13], 62.4 µM [inconclusive] (active); in assay [6], 55.6 µM [inconclusive] (active); in assay [7], 17.4 µM (active). In assay [5], the compound was called inactive.
As for `CN(C)CC[C@@H](c1ccc(Br)cc1)c1ccccn1`, the Potency entry in [10], in assay [2], in assay [3], in assay [13], in assay [6] and in assay [7] was “inactive” throughout. Moreover, the Potency result in assay [9] is “inactive”. In addition, in assay [5], the compound was classed as inactive.
Turning to `COC(=O)CSc1cc(N=c2sc(=O)n3n2CCCC3)c(F)cc1Cl`, the Potency result in assay [2], in assay [14], in [3], in [15], in assay [4] and in assay [16] was “inactive” throughout. For the same compound, the Potency entry (in assay [12]; in assay [9]; with Aromatase (Homo sapiens)) was “inactive” each time. Also, the compound was called inactive in assay [5].
For `CC(C)CCCC(C)CCO` (stereo not drawn), the Potency result in assay [10], in [17], in assay [14], in [3], in assay [15] and in assay [12] was “inactive” in each case. Besides, the Potency entry (in [13]; in [6]; in assay [9]; with Aromatase (Homo sapiens)) was “inactive” each time. For the same compound, the compound was called inactive in assay [18] and in [5].
Turning to `CCOc1nc2cccc(C(=O)O)c2n1Cc1ccc(-c2ccccc2-c2nn[nH]n2)cc1`, the Potency entry in assay [1], in assay [2], in assay [17], in assay [14], in assay [3] and in assay [15] was “inactive” in each case. The Potency result (in assay [6]; in assay [9]; with Aromatase (Homo sapiens)) was “inactive” throughout. Moreover, the Potency is 29.8 µM (active) in [11]; 29.8 µM (active) in assay [4]; 0.425 µM [inconclusive] (active) in assay [13]; 0.0376 µM (active) in assay [7]; 2.66 µM (active) in [8]. For the same compound, the compound was classed as inactive in assay [18] and in [5].
Regarding `CC[C@]12CCCN3CCc4c(n(c5ccccc45)C(=O)C1)[C@@H]32`, the Potency in assay [19] was 4.52 µM (active); in assay [1], 4.52 µM (active); in [11] it was 7.17 µM (active); in [17], 9.1 µM (active); in assay [4] it was 8.04 µM (active); in [16], 7.17 µM (active). In the assay with Aromatase (Homo sapiens), the Potency is 11.4 µM (active). Moreover, the Potency entry in assay [2], in [14], in assay [3], in assay [15], in assay [12] and in assay [9] was “inactive” each time. The compound was called inactive in assay [5].
As to `CC1(C)CCC(C)(C)c2cc(NC(=O)c3ccc(C(=O)O)cc3)ccc21`, the Potency in assay [19] is 26.6 µM (active); in [11], 23.7 µM (active); in assay [16], 21.1 µM (active). In addition, the Potency result in [2], in assay [12] and in [9] was “inactive” in each case. The compound was called inactive in assay [5].
For the compound `Oc1ccc(O)c2c(O)cccc12`, the Potency result in [19], in [1], in [11], in assay [2], in assay [16] and in assay [12] was “inactive” each time. Besides, the Potency entry (in assay [13]; in assay [6]; in [7]; in assay [8]; in assay [9]; in the assay with Aromatase (Homo sapiens)) was “inactive” throughout. Besides, in assay [5], the call was inactive.
Regarding `COc1ccc([C@@H]2Sc3ccccc3N(CCN(C)C)C(=O)[C@@H]2OC(C)=O)cc1`, the Potency entry in assay [10], in assay [2] and in assay [3] was “inactive” each time. Also, in assay [4], the Potency is 23.7 µM (active).
As to `CCCCCOC(=O)COc1cc(N2C(=O)C3=C(CCCC3)C2=O)c(F)cc1Cl`, the Potency result in assay [10], in [1], in assay [2], in assay [3], in assay [4] and in assay [12] was “inactive” throughout. In addition, the Potency entry (in [13]; in assay [6]; in assay [7]; in assay [8]; in [9]; with Aromatase (Homo sapiens)) was “inactive” each time. The compound was classed as inactive in assay [5].
For the compound `Oc1ccc(Sc2ccc(O)cc2)cc1`, the Potency entry (in assay [10]; in assay [2]; in assay [3]; in assay [12]; in [9]; with Aromatase (Homo sapiens)) was “inactive” each time. The Potency in [16] is 51 µM (active); in assay [6], 18.2 µM [inconclusive] (active); in [7], 0.51 µM (active). For the same compound, the outcome in assay [5] was inactive.

For the origin of these results see PubChem BioAssay (Tox21).
